Hits are enriched below; roughly 18% of the tested compounds scored in any of these assays.
DT40 TDP1 CPT: DT40-hTDP1 cell growth loss with CPT; AID 686979; 12% of 420,000 active; Potency, µM (series often up to 46.2 µM), actives largely listed as inhibitors; chicken DT40 Tdp1-/-;hTDP1 cells + 20 nM CPT, ATP luminescence, 48 h; also: nearly all actives have a fitted effect of over 55% in size
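Chicken DT40 Tdp1-/- cells stably complemented with human TDP1 were seeded at 400 cells/well in medium containing 20 nM camptothecin, exposed to pin-transferred compounds, and grown at 37 °C for at least 48 hr. Viability was read as ATP luminescence.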
PLK1 PBD block: PLK1 (human) polo-box domain binding inhibition; Potency, µM, most hits filed as inhibitors; P53350; Plk1 PBD binding of FITC phosphopeptide, fluorescence polarization; AID 720504; 2.8% of 360,000 active; also: series mostly up to about 57 µM; nearly all actives have a fitted effect of over 65% in size
TDP1 block: inhibitors of human tyrosyl-DNA phosphodiesterase TDP1; recombinant TDP1, AlphaScreen DNA substrate cleavage; 0.28% of 350,000 active; Q9NUW8; Potency, µM (highest dose often 130 µM), hits mostly inhibitors; also: nearly all actives have a fitted effect of over 40% in size
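Enzyme-compound mixtures sat 15 min at room temperature, followed by a 5 min reaction with 15 nM final substrate and 10 min with AlphaScreen beads. Recombinant human Tdp1 was used at 1 nM final.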
GCN5L2 inh: GCN5L2 (KAT2A) acetyltransferase inhibition | Potency, µM (series often up to 58.9 µM), actives largely listed as inhibitors | 0.21% of 390,000 active | Q92830 | GCN5L2 HAT assay, ThioGlo1 CoA-SH fluorescence
Target sequence (Q92830 whole entry, looked up): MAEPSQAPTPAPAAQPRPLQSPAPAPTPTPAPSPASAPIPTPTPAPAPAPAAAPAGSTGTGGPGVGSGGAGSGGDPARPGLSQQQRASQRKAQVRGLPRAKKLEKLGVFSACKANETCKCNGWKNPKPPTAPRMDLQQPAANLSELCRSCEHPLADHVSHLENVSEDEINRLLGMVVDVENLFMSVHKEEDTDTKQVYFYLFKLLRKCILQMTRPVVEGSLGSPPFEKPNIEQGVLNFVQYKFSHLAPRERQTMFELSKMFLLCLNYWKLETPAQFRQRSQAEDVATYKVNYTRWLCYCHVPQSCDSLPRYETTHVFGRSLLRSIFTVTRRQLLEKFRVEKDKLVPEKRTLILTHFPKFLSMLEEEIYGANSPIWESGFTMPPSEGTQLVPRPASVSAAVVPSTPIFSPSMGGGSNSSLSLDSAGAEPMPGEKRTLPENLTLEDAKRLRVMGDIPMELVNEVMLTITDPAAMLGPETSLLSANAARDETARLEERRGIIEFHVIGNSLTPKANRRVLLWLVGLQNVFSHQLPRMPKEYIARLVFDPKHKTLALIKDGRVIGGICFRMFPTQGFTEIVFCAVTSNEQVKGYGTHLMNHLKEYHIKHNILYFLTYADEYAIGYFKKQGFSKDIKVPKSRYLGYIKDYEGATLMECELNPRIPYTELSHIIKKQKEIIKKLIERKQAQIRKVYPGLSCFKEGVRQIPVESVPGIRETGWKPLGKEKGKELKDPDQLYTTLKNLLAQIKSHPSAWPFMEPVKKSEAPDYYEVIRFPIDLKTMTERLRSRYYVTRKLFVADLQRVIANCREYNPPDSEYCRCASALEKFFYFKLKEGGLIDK
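Enzyme at 20nM final was mixed with library compounds for 15 min at room temperature. Peptide H3(1-25) at 75uM, acetyl-CoA at 70uM and ThioGlo1 at 50uM were then added. Plates were read immediately and after 20 min (Ex340nm/Em540nm).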
VDR inhibitor: vitamin D3 receptor (human) inhibition; 0.93% of 400,000 active; VDR-SRC2-3 peptide fluorescence polarization, 2 h; P11473; Potency, µM, hits mostly inhibitors
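Fluorescence polarization assay measuring small-molecule disruption of VDR binding to the coregulator peptide SRC2-3. Compounds were pin-transferred (23 nl) into the reagent mix and incubated 2 h at room temperature before reading.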
TDP1 cell noCPT: qHTS for Inhibitors of human tyrosyl-DNA phosphodiesterase 1 (TDP1): qHTS in cells in absence of CPT; DT40 Tdp1-/- hTDP1 cells, no CPT, ATP luminescence, 48 h; Potency, µM (top dose mostly 46.2 µM), actives largely listed as inhibitors; 15% of 420,000 active; also: nearly all actives have a fitted effect of over 55% in size
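Seeded 400 DT40-hTDP1 cells/well (vehicle DMSO, no 20 nM CPT); pinned compounds; ≥48 hr at 37 °C; CellTiter-Glo luminescence as viability measure.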
Numbers stand for hits. Calls follow the shape of the dose curve; as a rule, active = well fitted curve in the direction sought with a large enough effect; inconclusive = small, poorly fitted or top-dose-only effect, or another doubt; inactive = no such curve, though single readings can be large; an effect the other way counts as inactive or inconclusive.

NS(=O)(=O)c1cccc(NS(=O)(=O)c2ccc(/C=C/C(=O)O)cc2)c1 was read as DT40 TDP1 CPT inactive, PLK1 PBD block inactive, TDP1 block inactive, GCN5L2 inh inactive, VDR inhibitor inactive and TDP1 cell noCPT inactive.
C=CCNC(=S)N1CCC(C(=O)c2ccc(Cl)cc2)CC1 was read as DT40 TDP1 CPT 16µM, PLK1 PBD block inactive, TDP1 block inactive, GCN5L2 inh inactive, VDR inhibitor inactive and TDP1 cell noCPT inconclusive.
Cc1ccc(-n2c(O)c(C=Nc3ccccc3-c3n[nH]c(=S)[nH]c3=O)c3ccccc3c2=O)cc1C was read as DT40 TDP1 CPT inconclusive, PLK1 PBD block 29.9µM, TDP1 block inactive, GCN5L2 inh inconclusive, VDR inhibitor inactive and TDP1 cell noCPT inconclusive.
`O=C(CSc1ccc([N+](=O)[O-])cc1)Nc1ccccc1N1CCOCC1` gave DT40 TDP1 CPT inconclusive, PLK1 PBD block inconclusive, TDP1 block inactive, GCN5L2 inh inactive, VDR inhibitor inactive and TDP1 cell noCPT 21µM.
`O=C(O)c1ccc(N2C(=O)CC(N3CCN(c4cccc(Cl)c4)CC3)C2=O)cc1` (configuration not stated) gave DT40 TDP1 CPT inactive, PLK1 PBD block inactive, GCN5L2 inh inactive, VDR inhibitor inactive and TDP1 cell noCPT 3.3µM.
For CC(=O)Nc1nonc1-c1nnc(SCc2ccccc2C)n1C the results were DT40 TDP1 CPT inconclusive, TDP1 block inactive, GCN5L2 inh inactive, VDR inhibitor inactive and TDP1 cell noCPT inconclusive.
`O=C(/C=C/c1cccc(F)c1)Nc1ccc(S(=O)(=O)N2CCOCC2)cc1` gave DT40 TDP1 CPT inconclusive, PLK1 PBD block inactive, TDP1 block inactive, GCN5L2 inh inactive, VDR inhibitor inconclusive and TDP1 cell noCPT inconclusive.
Screening CC1CN(C(=O)COc2coc(CN3CCc4ccccc4C3)cc2=O)CC(C)O1 (configuration not stated) returned DT40 TDP1 CPT inactive, PLK1 PBD block inactive, TDP1 block inactive, GCN5L2 inh inactive, VDR inhibitor inactive and TDP1 cell noCPT inactive.
Screening COC(=O)[C@@H]1C[C@H]1[C@@H](N)c1ccccc1 returned TDP1 block inactive.
`COc1ccc(-c2onc(C)c2C)cc1S(=O)(=O)N1CCc2ccccc21` gave DT40 TDP1 CPT 16µM, TDP1 block inactive, GCN5L2 inh inactive, VDR inhibitor inactive and TDP1 cell noCPT inconclusive.
For Cc1ccc(OCC(=O)NNC(=S)NC(=O)C(C)(C)C)c(Br)c1 the results were DT40 TDP1 CPT inconclusive, PLK1 PBD block inactive, TDP1 block inactive, GCN5L2 inh inactive, VDR inhibitor inactive and TDP1 cell noCPT 18.4µM.
Screening Cc1ccc(CNC(=O)c2c(-c3ccc(Br)cc3)noc2C)o1 returned DT40 TDP1 CPT inconclusive, TDP1 block inactive, GCN5L2 inh inactive, VDR inhibitor inactive and TDP1 cell noCPT inconclusive.
`N#CC1=C(N)N2C(=C(C#N)C1c1ccccc1)Sc1ccccc12` (configuration not stated) gave TDP1 block inactive and GCN5L2 inh inactive.
O=C(Cn1cccc1C(=O)c1ccccc1)NCCCN1CCOCC1 was read as DT40 TDP1 CPT inactive, PLK1 PBD block inactive, TDP1 block inactive, GCN5L2 inh inactive, VDR inhibitor inactive and TDP1 cell noCPT inactive.
`Cc1ccc2c(C)c(C(=O)N(Cc3ccc(F)cc3)C3CCS(=O)(=O)C3)oc2c1` (configuration not stated) gave DT40 TDP1 CPT inconclusive, PLK1 PBD block inactive, TDP1 block inactive, GCN5L2 inh inactive, VDR inhibitor inactive and TDP1 cell noCPT inconclusive.
For COc1ccc(NC(=O)CN(Cc2ccco2)Cc2ccco2)cc1S(=O)(=O)N1CCCCC1 the results were DT40 TDP1 CPT 23.1µM, PLK1 PBD block inactive, TDP1 block inactive, GCN5L2 inh inactive, VDR inhibitor inconclusive and TDP1 cell noCPT inconclusive.
Screening CC1=Nc2nc(N3CCCCC3)c(C#N)c3c4c(nc(c23)N1)N(c1ccc(C(C)C)cc1)C(=O)C4 returned DT40 TDP1 CPT inconclusive, PLK1 PBD block inactive, TDP1 block inactive, GCN5L2 inh inactive, VDR inhibitor inactive and TDP1 cell noCPT inconclusive.
O=[N+]([O-])c1cccc(-c2ccc(C(=S)N3CCN(c4ccccc4)CC3)o2)c1 was read as DT40 TDP1 CPT inconclusive, PLK1 PBD block 11.9µM, GCN5L2 inh inactive, VDR inhibitor inconclusive and TDP1 cell noCPT inconclusive.
Screening CCOc1ccc2ccccc2c1/C=N/NC(=O)CNC(=O)Cc1ccccc1 returned DT40 TDP1 CPT 18.4µM, PLK1 PBD block inactive, TDP1 block inactive, GCN5L2 inh inactive, VDR inhibitor inactive and TDP1 cell noCPT inactive.
Screening Cc1c(O)c(CN2CCCC2)cc2c3c(c(=O)oc12)CCC3 returned DT40 TDP1 CPT inactive, PLK1 PBD block inactive, TDP1 block inactive, GCN5L2 inh inconclusive, VDR inhibitor inactive and TDP1 cell noCPT inactive.
`COc1ccc(Cl)cc1C=CC=Nc1ccccc1O` gave DT40 TDP1 CPT 23.1µM, PLK1 PBD block inactive, VDR inhibitor 89.1µM and TDP1 cell noCPT 18.4µM.
Screening CN1C(=O)NC(c2ccc(O)cc2)C2=C1CN(c1ccccc1)C2=O (configuration not stated) returned DT40 TDP1 CPT inconclusive, PLK1 PBD block 23.8µM, TDP1 block inactive, GCN5L2 inh inactive, VDR inhibitor inconclusive and TDP1 cell noCPT inconclusive.
Screening c1ccc2c(c1)CCN(Cc1nnnn1Cc1ccc3c(c1)OCO3)C2 returned DT40 TDP1 CPT inactive, PLK1 PBD block inactive, TDP1 block inactive, GCN5L2 inh inactive, VDR inhibitor inactive and TDP1 cell noCPT inactive.
Screening CCN1CCN(CC(=O)Nc2cc(S(=O)(=O)N3CCCCC3)ccc2Cl)CC1 returned DT40 TDP1 CPT inactive, PLK1 PBD block inactive, TDP1 block inactive, GCN5L2 inh inactive, VDR inhibitor inactive and TDP1 cell noCPT inactive.
For COc1c(Br)cc(Br)cc1/C=N/NC(=O)c1cccnc1 the results were DT40 TDP1 CPT 18µM, PLK1 PBD block inactive, GCN5L2 inh inactive, VDR inhibitor inactive and TDP1 cell noCPT inconclusive.
Screening Cc1ccc(-n2cnc3cc(C(=O)NCc4ccc(F)cc4)ccc32)c(C)c1 returned DT40 TDP1 CPT 20.6µM, TDP1 block inactive, GCN5L2 inh inactive, VDR inhibitor inactive and TDP1 cell noCPT inconclusive.
For CCOC(=O)c1c(C)c(-c2ccccc2)n(CC(=O)Nc2ccc(OCC)cc2)c1C the results were DT40 TDP1 CPT inactive, TDP1 block inactive, GCN5L2 inh inactive, VDR inhibitor inactive and TDP1 cell noCPT inactive.
Screening O=C(Oc1c(CN2CCOCC2)cc(Cl)c2cccnc12)c1ccc(F)cc1 returned DT40 TDP1 CPT 4.6µM, PLK1 PBD block inactive, TDP1 block inactive, GCN5L2 inh inactive, VDR inhibitor inactive and TDP1 cell noCPT 5.2µM.

Compound activity as filed in PubChem BioAssay.
